Test results as given in PubChem BioAssay (Tox21).
Values without a mark were called inactive. Records with an inconclusive call do not appear. A call without a number means that no potency is given here. Activity calls are given as the source filed them. Unless noted, calls follow the shape of the dose curve; as a rule, active = well fitted curve in the direction sought with a large enough effect in the repeat runs; inconclusive = weak or mixed curves; inactive = no such curve, though single readings can be large; an effect the other way counts as inactive or inconclusive.

Legend:
[1] = Human pregnane X receptor (PXR) small molecule agonists, qHTS cell viability counter screen (AID 1346977); also: nearly all actives have a fitted effect of over 50% in size
Outline: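 PXR-Luc HepG2, 2,000 cells/well, 5% charcoal-stripped FBS; 5hr settle; cpd 24hr, 37C/5% CO2; CellTiter-Fluor at 23hr, read 1hr later (fluorescence).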

[2] = Caspase-3/7 induction in HepG2 cells by small molecules, qHTS assay (AID 1346978); also: nearly all actives have a fitted effect of over 15% in size
Outline: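 Caspase-3/7 induction was measured by Caspase-Glo 3/7 luminescence (30 min, room temperature) after a 17 hr compound exposure of wild-type HepG2 cells seeded at 2,000 per well and pre-incubated 5 hr.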

[3] = Caspase-3/7 induction in CHO-K1 cells by small molecules, qHTS cell viability counter screen (AID 1346979); also: nearly all actives have a fitted effect of over 35% in size
Outline: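 Cells (CHO-K1, wild type) are plated at 1,500 per well and incubated 5hr. Test compounds in DMSO are then pinned in, followed by 16hr at 37C and 5% CO2. Viability is read by CellTiter-Fluor fluorescence after 1hr.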

[4] = Caspase-3/7 induction in CHO-K1 cells by small molecules, qHTS assay (AID 1346980); also: nearly all actives have a fitted effect of over 15% in size
Outline: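 Luminescent Caspase-Glo 3/7 read (30min, room temperature) quantified apoptosis induction. Cells were wild-type CHO-K1, treated with compound for 17hr at 37 C and 5% CO2.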

[5] = Caspase-3/7 induction in HepG2 cells by small molecules, qHTS cell viability counter screen (AID 1346981); also: series mostly up to about 92 µM; nearly all actives have a fitted effect of over 30% in size
Outline: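 Wild-type HepG2 cells, 2,000/well, settled 5 hr at 37 C, 5% CO2 before compound addition. Viability read by CellTiter-Fluor fluorescence, reagent added after 16 hr compound exposure, then 1 hr at 37C, in the same wells as the caspase read.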

[6] = target: Nuclear receptor subfamily 1 group I member 2 (Homo sapiens) (UniProt O75469); experiment: Human pregnane X receptor (PXR) small molecule agonists, qHTS assay (AID 1346982); also: nearly all actives have a fitted effect of over 35% in size; also: potency is read from the fitted curve at half-maximal effect
Nuclear receptor subfamily 1 group I member 2 (Homo sapiens), sequence (O75469 whole entry, looked up): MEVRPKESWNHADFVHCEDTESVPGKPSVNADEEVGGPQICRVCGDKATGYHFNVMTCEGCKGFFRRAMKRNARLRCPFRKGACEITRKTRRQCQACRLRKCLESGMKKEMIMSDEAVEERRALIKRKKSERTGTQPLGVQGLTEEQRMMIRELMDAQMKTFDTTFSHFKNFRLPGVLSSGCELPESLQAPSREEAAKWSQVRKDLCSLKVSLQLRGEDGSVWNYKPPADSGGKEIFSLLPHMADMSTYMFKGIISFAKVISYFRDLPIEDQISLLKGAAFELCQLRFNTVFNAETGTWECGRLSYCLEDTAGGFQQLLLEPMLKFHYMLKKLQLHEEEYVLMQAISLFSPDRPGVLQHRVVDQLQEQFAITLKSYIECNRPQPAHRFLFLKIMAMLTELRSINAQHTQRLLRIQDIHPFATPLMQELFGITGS
Outline: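 PXR-Luc HepG2 reporter cells (CYP3A4-driven luciferase) in 5% charcoal-stripped FBS medium, plated 5 h before compound addition, then treated 24 h at 37C. Luciferase read by ONE-Glo luminescence after 30 min at room temperature.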

[7] = target: Acetylcholinesterase (Homo sapiens) (UniProt P22303); experiment: Acetylcholinesterase (AChE) small molecule antagonists: colormetric cell-based qHTS assay (AID 1347395; calls by dose curve; also: nearly all actives have a fitted effect of over 30% in size)
Acetylcholinesterase (Homo sapiens), sequence (P22303 whole entry, looked up): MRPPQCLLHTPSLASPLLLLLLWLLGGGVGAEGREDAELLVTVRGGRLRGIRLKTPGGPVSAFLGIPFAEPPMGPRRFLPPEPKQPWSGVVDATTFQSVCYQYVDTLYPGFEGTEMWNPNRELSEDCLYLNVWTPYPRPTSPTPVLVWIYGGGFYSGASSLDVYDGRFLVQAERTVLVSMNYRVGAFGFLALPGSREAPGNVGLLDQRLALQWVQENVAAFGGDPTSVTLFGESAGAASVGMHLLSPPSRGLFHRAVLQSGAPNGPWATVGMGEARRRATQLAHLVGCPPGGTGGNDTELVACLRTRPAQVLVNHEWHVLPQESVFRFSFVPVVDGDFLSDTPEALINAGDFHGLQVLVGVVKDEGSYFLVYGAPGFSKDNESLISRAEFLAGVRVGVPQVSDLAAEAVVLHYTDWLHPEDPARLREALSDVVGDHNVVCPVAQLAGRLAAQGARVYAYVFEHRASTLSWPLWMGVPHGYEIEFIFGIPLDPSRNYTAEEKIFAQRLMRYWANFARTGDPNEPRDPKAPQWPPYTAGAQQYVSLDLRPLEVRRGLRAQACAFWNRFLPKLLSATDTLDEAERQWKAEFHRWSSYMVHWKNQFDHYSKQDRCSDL
Outline: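 Colorimetric read-out: DTNB detects thiocholine released when cellular AChE in SH-SY5Y cells hydrolyses acetylthiocholine. Cells attached overnight, received compound for 30 min at 37 C, then substrate mix for 90 min at 37 C.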

[8] = target: Acetylcholinesterase (Homo sapiens) (UniProt P22303); experiment: Acetylcholinesterase (AChE) small molecule antagonists: enzyme-based qHTS assay (AID 1347397; calls by dose curve; also: nearly all actives have a fitted effect of over 55% in size); conditions: Potency: AChE enzyme activity inhibition
Outline: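 Absorbance-based detection of thiocholine with DTNB served as the read-out. Recombinant human AChE was exposed to compound for 30 min at RT before a 10 min RT incubation with acetylthiocholine.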

[9] = target: Acetylcholinesterase (Homo sapiens) (UniProt P22303); experiment: Acetylcholinesterase (AChE) small molecule antagonists: fluorescence cell-based qHTS assay (AID 1347398; calls by dose curve; also: nearly all actives have a fitted effect of over 50% in size); conditions: Potency: AChE activity
Outline: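 Fluorimetric cell-based assay: intact SH-SY5Y cells, 30 min compound preincubation at 37 C, acetylthiocholine substrate with thiol probe Thiolite Green, 40 min RT development, fluorescence 490/520 nm.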

[10] = target: Acetylcholinesterase (Homo sapiens) (UniProt P22303); experiment: Acetylcholinesterase (AChE) small molecule antagonists: enzyme-based qHTS assay with human liver microsomes (AID 1347399; calls by dose curve; also: nearly all actives have a fitted effect of over 60% in size); conditions: Potency: qHTS inhibition
Outline: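 Recombinant human AChE (50 mU/mL in the enzyme mix) and human liver microsomes (0.25 mg/mL final) were preincubated with compound and NADPH (0.25 mg/mL final) for 30 min at 37 C. Acetylthiocholine/DTNB was then added; thiocholine was read colorimetrically after 10 min at room temperature.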

[11] = target: Cytochrome P450 2D6 (Homo sapiens) (UniProt P10635); experiment: Cytochrome P450 Family 2 Subfamily D Member 6 (CYP2D6) small molecule antagonists: luciferase reporter qHTS assay (AID 1671196); also: nearly all actives have a fitted effect of over 50% in size; also: potency is read from the fitted curve at half-maximal effect
Outline: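 Cell-free P450-Glo system: CYP2D6 with proluciferin substrate was pre-incubated with compound for 10 min, then reacted with NADPH regeneration for 1 h at room temperature. Luciferin product was detected after 20 min, and data were reported as relative luminescence units.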

[12] = target: Cytochrome P450 2C19 (Homo sapiens) (UniProt P33261); experiment: Cytochrome P450 Family 2 Subfamily C Member 19 (CYP2C19) small molecule antagonists: luciferase reporter qHTS assay (AID 1671197); also: nearly all actives have a fitted effect of over 65% in size; also: potency is read from the fitted curve at half-maximal effect
Cytochrome P450 2C19 (Homo sapiens), sequence (P33261 whole entry, looked up): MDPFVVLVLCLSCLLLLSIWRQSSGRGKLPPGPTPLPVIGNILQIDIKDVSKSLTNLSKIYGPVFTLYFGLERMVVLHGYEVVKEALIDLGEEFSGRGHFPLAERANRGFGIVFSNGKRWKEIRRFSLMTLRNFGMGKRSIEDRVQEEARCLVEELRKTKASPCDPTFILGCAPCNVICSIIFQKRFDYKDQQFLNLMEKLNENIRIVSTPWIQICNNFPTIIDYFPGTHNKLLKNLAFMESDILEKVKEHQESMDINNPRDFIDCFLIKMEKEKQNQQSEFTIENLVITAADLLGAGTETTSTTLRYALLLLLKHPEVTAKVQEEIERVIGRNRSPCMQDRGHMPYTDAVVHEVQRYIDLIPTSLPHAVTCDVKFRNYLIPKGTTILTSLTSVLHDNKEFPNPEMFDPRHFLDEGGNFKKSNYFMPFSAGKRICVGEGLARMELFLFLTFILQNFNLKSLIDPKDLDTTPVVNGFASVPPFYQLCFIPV
Outline: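 Enzyme-substrate mix with proluciferin substrate (P450-Glo CYP2C19 system) preincubated with compounds 10 min at room temperature; NADPH regeneration solution added, 37C for 1 h; detection reagent stops reaction, luminescence read after 20 min. Ketoconazole positive control.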

[13] = target: Cytochrome P450 2C9 (Homo sapiens) (UniProt P11712); experiment: Cytochrome P450 Family 2 Subfamily C Member 9 (CYP2C9) small molecule antagonists: luciferase reporter qHTS assay (AID 1671198); also: nearly all actives have a fitted effect of over 50% in size; also: potency is read from the fitted curve at half-maximal effect
Cytochrome P450 2C9 (Homo sapiens), sequence (P11712 whole entry, looked up): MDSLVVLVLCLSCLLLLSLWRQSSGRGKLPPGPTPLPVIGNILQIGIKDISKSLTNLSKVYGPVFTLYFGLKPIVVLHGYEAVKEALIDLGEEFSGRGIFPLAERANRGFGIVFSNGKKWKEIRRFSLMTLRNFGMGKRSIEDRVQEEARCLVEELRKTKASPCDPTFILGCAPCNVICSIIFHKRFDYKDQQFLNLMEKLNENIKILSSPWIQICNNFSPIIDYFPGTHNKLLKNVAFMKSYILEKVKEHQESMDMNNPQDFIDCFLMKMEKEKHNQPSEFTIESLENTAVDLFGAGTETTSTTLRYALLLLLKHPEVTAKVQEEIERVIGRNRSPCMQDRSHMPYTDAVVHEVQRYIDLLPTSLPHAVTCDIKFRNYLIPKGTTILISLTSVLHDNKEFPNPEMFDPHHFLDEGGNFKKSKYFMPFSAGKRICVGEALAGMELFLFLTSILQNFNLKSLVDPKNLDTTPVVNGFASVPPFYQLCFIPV
Outline: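 Enzyme-substrate mix preincubated with compound 10 min at room temperature; reaction started with NADPH regeneration solution, 1 h 37C. Luminescent luciferin product read after 20 min detection reagent.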

[14] = target: Cytochrome P450 1A2 (Homo sapiens) (UniProt P05177); experiment: Cytochrome P450 Family 1 Subfamily A Member 2 (CYP1A2) small molecule antagonists: luciferase reporter qHTS assay (AID 1671199); also: nearly all actives have a fitted effect of over 50% in size; also: potency is read from the fitted curve at half-maximal effect
Cytochrome P450 1A2 (Homo sapiens), sequence (P05177 whole entry, looked up): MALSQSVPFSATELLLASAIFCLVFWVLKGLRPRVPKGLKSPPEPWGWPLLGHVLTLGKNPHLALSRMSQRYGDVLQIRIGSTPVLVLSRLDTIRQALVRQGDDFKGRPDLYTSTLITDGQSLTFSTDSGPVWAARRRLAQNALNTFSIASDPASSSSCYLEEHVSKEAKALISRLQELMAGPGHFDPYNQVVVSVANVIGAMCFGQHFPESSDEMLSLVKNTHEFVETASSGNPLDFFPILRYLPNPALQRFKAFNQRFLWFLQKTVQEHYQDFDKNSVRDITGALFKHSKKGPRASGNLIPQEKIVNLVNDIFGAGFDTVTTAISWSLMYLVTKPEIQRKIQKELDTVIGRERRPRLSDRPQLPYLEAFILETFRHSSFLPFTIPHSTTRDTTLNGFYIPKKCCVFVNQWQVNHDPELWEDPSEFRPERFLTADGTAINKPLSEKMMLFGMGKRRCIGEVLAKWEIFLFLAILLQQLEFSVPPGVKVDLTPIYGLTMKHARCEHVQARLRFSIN
Outline: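 P450-Glo CYP1A2 enzyme–proluciferin substrate mix with compound 10 min at room temperature, then NADPH regeneration 1 h at room temperature. Luciferin detection reagent added, luminescence read after 20 min; furafylline positive control.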

[15] = target: Voltage-gated inwardly rectifying potassium channel KCNH2 (Homo sapiens) (UniProt Q12809); experiment: Human Ether-a-go-go-Related Gene (hERG) channel small molecule antagonists: fluorescence cell-based qHTS assay (AID 1671200)
Voltage-gated inwardly rectifying potassium channel KCNH2 (Homo sapiens), sequence (Q12809 whole entry, looked up): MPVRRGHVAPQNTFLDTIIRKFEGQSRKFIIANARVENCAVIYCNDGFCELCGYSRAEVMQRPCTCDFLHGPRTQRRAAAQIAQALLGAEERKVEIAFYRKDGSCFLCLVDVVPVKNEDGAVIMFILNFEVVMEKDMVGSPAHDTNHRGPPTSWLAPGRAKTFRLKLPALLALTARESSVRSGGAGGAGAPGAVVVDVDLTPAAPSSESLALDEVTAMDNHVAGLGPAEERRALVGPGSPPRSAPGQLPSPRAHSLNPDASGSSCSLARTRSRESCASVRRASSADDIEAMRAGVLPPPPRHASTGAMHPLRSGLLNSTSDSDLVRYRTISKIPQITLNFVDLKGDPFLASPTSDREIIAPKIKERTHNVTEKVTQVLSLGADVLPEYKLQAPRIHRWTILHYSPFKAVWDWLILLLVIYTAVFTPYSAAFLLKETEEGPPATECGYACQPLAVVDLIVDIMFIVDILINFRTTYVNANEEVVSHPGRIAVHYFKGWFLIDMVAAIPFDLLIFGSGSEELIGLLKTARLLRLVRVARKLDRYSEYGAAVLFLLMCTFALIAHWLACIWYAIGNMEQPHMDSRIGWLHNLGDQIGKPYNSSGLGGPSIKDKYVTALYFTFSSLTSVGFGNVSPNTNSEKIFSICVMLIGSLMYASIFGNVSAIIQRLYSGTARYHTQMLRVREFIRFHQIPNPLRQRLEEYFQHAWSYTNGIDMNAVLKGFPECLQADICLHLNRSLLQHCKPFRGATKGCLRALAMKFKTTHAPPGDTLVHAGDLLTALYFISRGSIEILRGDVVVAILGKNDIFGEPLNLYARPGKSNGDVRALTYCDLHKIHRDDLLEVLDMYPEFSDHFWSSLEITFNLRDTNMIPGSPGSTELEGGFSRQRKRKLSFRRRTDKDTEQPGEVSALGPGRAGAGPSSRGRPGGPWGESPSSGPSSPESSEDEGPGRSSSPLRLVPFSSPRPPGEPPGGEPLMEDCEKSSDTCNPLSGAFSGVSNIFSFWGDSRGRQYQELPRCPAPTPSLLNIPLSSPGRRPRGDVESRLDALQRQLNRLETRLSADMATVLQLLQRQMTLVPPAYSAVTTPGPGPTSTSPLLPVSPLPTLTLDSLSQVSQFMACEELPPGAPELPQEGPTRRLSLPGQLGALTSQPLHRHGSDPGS
Outline: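 Channel function was assessed by thallium flux. Cells seeded the previous day and kept at 37 C took up FluxOR II dye over 1 h in the dark at room temperature, then sat another 10 min before stimulation.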

[16] = target: Cytochrome P450 3A4 (Homo sapiens) (UniProt P08684); experiment: Cytochrome P450 Family 3 Subfamily A Member 4 (CYP3A4) small molecule antagonists: luciferase reporter qHTS assay (AID 1671201)
Cytochrome P450 3A4 (Homo sapiens), sequence (P08684 whole entry, looked up): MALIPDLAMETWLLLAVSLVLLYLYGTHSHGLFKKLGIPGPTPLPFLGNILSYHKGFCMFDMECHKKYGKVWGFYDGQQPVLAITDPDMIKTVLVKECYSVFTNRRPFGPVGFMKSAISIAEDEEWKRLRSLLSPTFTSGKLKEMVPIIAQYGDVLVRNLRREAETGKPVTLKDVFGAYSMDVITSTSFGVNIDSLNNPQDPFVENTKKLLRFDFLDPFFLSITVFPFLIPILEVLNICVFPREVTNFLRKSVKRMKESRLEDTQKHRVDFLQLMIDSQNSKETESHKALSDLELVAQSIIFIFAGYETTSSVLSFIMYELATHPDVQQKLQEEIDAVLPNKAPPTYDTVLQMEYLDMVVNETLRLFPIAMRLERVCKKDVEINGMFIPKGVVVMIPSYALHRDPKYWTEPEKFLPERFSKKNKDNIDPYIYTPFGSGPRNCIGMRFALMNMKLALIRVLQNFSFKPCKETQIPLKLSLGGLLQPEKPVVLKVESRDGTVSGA
Outline: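 Compounds in DMSO were pin-transferred onto CYP3A4 enzyme-substrate mix and held 10 min at room temperature. NADPH regenerating solution started the reaction for 1 h; luciferin detection reagent stopped it, and luminescence was read after 20 min.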

[17] = target: Nuclear receptor subfamily 1 group I member 2 (Rattus norvegicus) (UniProt Q9R1A7); experiment: Rat pregnane X receptor (rPXR) activation by small molecules, qHTS assay (AID 1346983); conditions: rPXR luciferase reporter cells, One-Glo luminescence, 24 h; max activation: active compounds read high; also: nearly all actives have a fitted effect of over 20% in size
Nuclear receptor subfamily 1 group I member 2 (Rattus norvegicus), sequence (Q9R1A7 whole entry, looked up): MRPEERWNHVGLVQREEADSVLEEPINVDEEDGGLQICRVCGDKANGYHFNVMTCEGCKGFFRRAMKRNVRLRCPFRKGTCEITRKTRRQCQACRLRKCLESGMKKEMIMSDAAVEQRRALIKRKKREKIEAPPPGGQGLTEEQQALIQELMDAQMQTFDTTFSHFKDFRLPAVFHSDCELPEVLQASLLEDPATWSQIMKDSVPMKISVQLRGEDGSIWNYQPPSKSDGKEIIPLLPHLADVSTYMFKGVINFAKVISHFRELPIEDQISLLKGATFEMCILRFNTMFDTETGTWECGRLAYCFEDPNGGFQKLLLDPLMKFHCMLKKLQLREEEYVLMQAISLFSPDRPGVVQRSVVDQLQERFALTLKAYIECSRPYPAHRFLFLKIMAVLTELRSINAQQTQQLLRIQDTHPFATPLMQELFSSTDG
Outline: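 Luminescent readout (One-Glo luciferase, 30 min room temperature) followed 24 hr compound treatment at 37 C of rPXR cells plated 2,000 per well and preincubated 5hr; qHTS format with compounds delivered in DMSO.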

[18] = target: Nuclear receptor subfamily 1 group I member 2 (Homo sapiens) (UniProt O75469); experiment: CYP3A4 induction through human pregnane X receptor (PXR) by small molecules, qHTS assay (AID 1346984); also: nearly all actives have a fitted effect of over 40% in size
Outline: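 DPX-2 HepG2 cells carrying a PXR response element and CYP3A4-promoter luciferase construct, treated with compounds 24 hr at 37C. Then P450-Glo CYP3A4 Luciferin-IPA substrate (3uM final) for 3 hr at 37C, One-Glo added, luminescence read.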

[19] = target: Nuclear receptor subfamily 1 group I member 2 (Homo sapiens) (UniProt O75469); experiment: Human pregnane X receptor (PXR) activation by small molecules, qHTS assay (AID 1346985); also: nearly all actives have a fitted effect of over 40% in size
Outline: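 DPX-2 cells (HepG2 co-transfected with a PXR response element and a CYP3A4-promoter luciferase construct) were seeded at 2,000 per well, rested 5 hr at 37C, then exposed to DMSO-dissolved compounds for 24 hr. Activation was read as luciferase luminescence.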

SMILES	Potency [1]	Potency [2]	Potency [3]	Potency [4]	Potency [5]	Potency [6]	Potency [7]	Potency [8]	Potency [9]	Potency [10]	Potency [11]	Potency [12]	Potency [13]	Potency [14]	Potency [15]	Potency [16]	max activation [17]	Potency [18]	Potency [19]
COCC(=O)N(c1c(C)cccc1C)N1CCOC1=O	inactive	inactive	inactive	inactive	inactive	inactive	inactive	inactive	inactive	inactive	inactive	79.6 µM (active)	inactive	inactive	inactive	inactive			
Nc1n[nH]c(N)n1	inactive	inactive	inactive	inactive	inactive	inactive	inactive	inactive	inactive	inactive	inactive	inactive	inactive	64.4 µM (active)	inactive				
CCN(Cc1ccc(Cl)nc1)/C(=C/[N+](=O)[O-])NC	inactive	inactive	inactive	inactive	inactive	inactive	inactive	inactive		inactive	inactive	inactive	inactive		inactive	inactive	-0.716%	inactive	inactive
ClC(Cl)(Cl)C(Cl)(Cl)Cl	inactive	inactive	inactive	inactive	inactive	inactive	inactive	inactive	inactive	inactive	inactive	inactive	inactive	inactive	inactive	inactive			
O=C1OC(c2ccc(O)c(S(=O)(=O)O)c2)(c2ccc(O)c(S(=O)(=O)O)c2)c2c(Br)c(Br)c(Br)c(Br)c21	inactive	inactive	inactive	inactive	inactive	inactive	inactive	inactive	inactive	inactive	inactive	inactive			inactive		-0.923%	inactive	inactive
Cc1ncsc1CCCl	inactive	inactive	inactive	inactive	inactive	inactive	inactive	inactive	inactive	inactive	inactive	inactive	inactive	inactive	inactive	inactive	-0.969%	inactive	inactive
COc1cc(OC)nc(Oc2cccc(Oc3nc(OC)cc(OC)n3)c2C(=O)O)n1	inactive	inactive	inactive	inactive	inactive	inactive	inactive	inactive	inactive	inactive	inactive	inactive	inactive	inactive	inactive	inactive			
c1coc(-c2nc3ccccc3[nH]2)c1	inactive	inactive	inactive	inactive	inactive	3.44 µM (active)	inactive	inactive	inactive	inactive	44.8 µM (active)	28.3 µM (active)	inactive	7.96 µM (active)	inactive	inactive			
COP(=S)(OC)Oc1c(Cl)cc(C)cc1Cl	inactive	inactive	inactive	inactive	inactive	24.3 µM (active)	inactive	inactive	inactive	inactive	inactive	7.1 µM (active)	8.94 µM (active)		inactive				
O=NN1CCCCC1	inactive	inactive	inactive	inactive	inactive	inactive	inactive	inactive	inactive	inactive	inactive	35.4 µM (active)			inactive				
O=C(O)c1cccc(Cl)c1	inactive	inactive	inactive	inactive	inactive	inactive	inactive	inactive	inactive	inactive	inactive	inactive			inactive	inactive			
O=[N+]([O-])c1cc(Cl)c(Cl)c(Cl)c1	inactive	inactive	inactive	inactive	inactive	inactive	inactive	inactive	inactive	inactive	inactive	inactive	inactive		inactive	inactive			
O=NN1CCN(N=O)CC1	inactive	inactive	inactive	inactive	inactive	inactive	inactive	inactive	inactive	inactive	inactive	inactive	inactive		inactive				
Oc1c(Cl)cccc1Cl	inactive	inactive	inactive	inactive	inactive	inactive	inactive	inactive	inactive	inactive	inactive	inactive	inactive		inactive	inactive			
CCC(C)(C)c1cc(-n2nc3ccccc3n2)c(O)c(C(C)(C)CC)c1	inactive	inactive	inactive	inactive	inactive	69.6 µM (active)	inactive	inactive	inactive	inactive	25.6 µM (active)	20.3 µM (active)			inactive				
CC1CCC(=O)O1 (centres undefined)	inactive	inactive	inactive	inactive	inactive	inactive	inactive	inactive	inactive	inactive	inactive	inactive	inactive		inactive	inactive			
Cc1cccc(C#N)c1	inactive	inactive	inactive	inactive	inactive	inactive	inactive	inactive	inactive	inactive	inactive	inactive	inactive		inactive	inactive			
